Source: PubChem BioAssay (Tox21)
Inconclusive results are not listed. Active and inactive are the calls of the source. Unless noted, calls come from the whole dose curve; as a rule, active = well fitted curve in the direction sought with a large enough effect in the repeat runs; inconclusive = weak or mixed curves; inactive = no such curve, though single readings can be large; an effect the other way counts as inactive or inconclusive.

Key:
[1] = qHTS assay to identify small molecule agonists of the sonic hedgehog signaling (Shh) pathway (AID 1259368; calls by dose curve;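 note: NIH/3T3-derived 3T3Gli1-Luc cells carrying a stable Gli1-driven firefly luciferase reporter; series mostly up to about 92 µM; nearly all actives have a fitted effect of over 15% in size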)
Summary of the method: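 Steps: seed 3T3 Gli1-Luc cells, incubate 4 hr at 37 C, pin-transfer compounds in DMSO alongside a positive control, incubate 24 hr, add luciferase detection reagent, wait 30 min at room temperature, read luminescence.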

[2] = qHTS assay to identify small molecule antagonists of the sonic hedgehog signaling (Shh) pathway (AID 1259369; calls by dose curve; note: nearly all actives have a fitted effect of over 45% in size; note: potency is the fitted concentration of half-maximal effect)
Summary of the method: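 Inhibition of Shh signalling is measured as reduced Gli1-response-element firefly luciferase output in an NIH/3T3-derived stable reporter clone stimulated with conditioned medium for 24hr.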

[3] = molecular target: Estrogen receptor beta (Homo sapiens) (UniProt Q92731); assay: qHTS assay to identify small molecule agonists of the estrogen receptor beta (ER-beta) signaling pathway (AID 1259377; active = well fitted activation curve with a large enough effect in the signal ratio in the repeat runs, not every such curve was filed as active; the % refers to the signal ratio)
Chain of Estrogen receptor beta (Homo sapiens) (Q92731 whole entry, looked up): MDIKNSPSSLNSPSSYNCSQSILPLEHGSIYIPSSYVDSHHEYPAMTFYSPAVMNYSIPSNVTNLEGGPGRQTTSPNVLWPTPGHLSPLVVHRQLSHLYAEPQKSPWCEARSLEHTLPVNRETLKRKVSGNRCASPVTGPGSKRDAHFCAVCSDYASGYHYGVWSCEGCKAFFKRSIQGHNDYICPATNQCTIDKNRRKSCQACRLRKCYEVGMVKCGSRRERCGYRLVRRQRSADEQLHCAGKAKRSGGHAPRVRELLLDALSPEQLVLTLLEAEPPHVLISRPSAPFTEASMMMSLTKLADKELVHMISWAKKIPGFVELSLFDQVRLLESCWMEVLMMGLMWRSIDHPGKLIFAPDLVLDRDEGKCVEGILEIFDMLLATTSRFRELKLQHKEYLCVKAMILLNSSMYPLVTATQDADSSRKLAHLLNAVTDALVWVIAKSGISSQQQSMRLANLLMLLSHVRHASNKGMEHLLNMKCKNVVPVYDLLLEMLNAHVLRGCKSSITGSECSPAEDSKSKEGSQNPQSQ
Summary of the method: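 ER-beta-UAS-bla HEK293T (GripTite) cells carrying a UAS-driven beta-lactamase reporter, in medium with 2% charcoal-stripped FBS, were exposed to compounds for 16 hr at 37C; LiveBLAzer B/G FRET substrate was then added and fluorescence read after 2 hours at room temperature.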

[4] = molecular target: Estrogen receptor beta (Homo sapiens) (UniProt Q92731); assay: qHTS assay to identify small molecule antagonists of the estrogen receptor beta (ER-beta) signaling pathway (AID 1259378; active = well fitted inhibition curve with a large enough effect in the signal ratio in the repeat runs, not every such curve was filed as active; the % refers to the signal ratio)
Summary of the method: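 ER-beta-UAS-bla HEK293T (GripTite) cells in 2% charcoal-stripped FBS medium were preincubated 6 hr at 37C, dosed with compound, then stimulated with 1 nM E2 (final) for 16 hr; beta-lactamase reporter read by B/G FRET fluorescence after 2 hr substrate loading.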

[5] = qHTS assay to identify small molecule agonists of the androgen receptor (AR) signaling pathway in the presence of an antagonist - cell viability counter screen (AID 1259379);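 note: MDA-kb2 human breast cancer cells carrying an MMTV luciferase reporter; series mostly up to about 92 µM; nearly all actives have a fitted effect of over 25% in size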
Summary of the method: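 Fluorescence from CellTiter-Fluor, added after 15 hr and read 1 hr later, gave cell viability. Cells were MDA-kb2 exposed to compounds (15 concentrations) in the presence of 3.0uM nilutamide at 37C, 0% CO2.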

[6] = qHTS assay to identify small molecule agonists of the estrogen receptor beta (ER-beta) signaling pathway - cell viability counter screen (AID 1259380); note: nearly all actives have a fitted effect of over 30% in size
Summary of the method: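 Same-well viability counter screen. Cells: ER-beta-UAS-bla HEK293T, plated 6 hr before compound, in 2% charcoal-stripped FBS. Compound exposure 16 hr, 37C; viability by CellTiter-Glo luminescence after 30 min at room temperature.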

[7] = molecular target: Androgen receptor (Homo sapiens) (UniProt P10275); assay: qHTS assay to identify small molecule agonists of the androgen receptor (AR) signaling pathway in the presence of an antagonist (AID 1259381; calls by dose curve; note: nearly all actives have a fitted effect of over 15% in size)
Chain of Androgen receptor (Homo sapiens) (P10275 whole entry, looked up): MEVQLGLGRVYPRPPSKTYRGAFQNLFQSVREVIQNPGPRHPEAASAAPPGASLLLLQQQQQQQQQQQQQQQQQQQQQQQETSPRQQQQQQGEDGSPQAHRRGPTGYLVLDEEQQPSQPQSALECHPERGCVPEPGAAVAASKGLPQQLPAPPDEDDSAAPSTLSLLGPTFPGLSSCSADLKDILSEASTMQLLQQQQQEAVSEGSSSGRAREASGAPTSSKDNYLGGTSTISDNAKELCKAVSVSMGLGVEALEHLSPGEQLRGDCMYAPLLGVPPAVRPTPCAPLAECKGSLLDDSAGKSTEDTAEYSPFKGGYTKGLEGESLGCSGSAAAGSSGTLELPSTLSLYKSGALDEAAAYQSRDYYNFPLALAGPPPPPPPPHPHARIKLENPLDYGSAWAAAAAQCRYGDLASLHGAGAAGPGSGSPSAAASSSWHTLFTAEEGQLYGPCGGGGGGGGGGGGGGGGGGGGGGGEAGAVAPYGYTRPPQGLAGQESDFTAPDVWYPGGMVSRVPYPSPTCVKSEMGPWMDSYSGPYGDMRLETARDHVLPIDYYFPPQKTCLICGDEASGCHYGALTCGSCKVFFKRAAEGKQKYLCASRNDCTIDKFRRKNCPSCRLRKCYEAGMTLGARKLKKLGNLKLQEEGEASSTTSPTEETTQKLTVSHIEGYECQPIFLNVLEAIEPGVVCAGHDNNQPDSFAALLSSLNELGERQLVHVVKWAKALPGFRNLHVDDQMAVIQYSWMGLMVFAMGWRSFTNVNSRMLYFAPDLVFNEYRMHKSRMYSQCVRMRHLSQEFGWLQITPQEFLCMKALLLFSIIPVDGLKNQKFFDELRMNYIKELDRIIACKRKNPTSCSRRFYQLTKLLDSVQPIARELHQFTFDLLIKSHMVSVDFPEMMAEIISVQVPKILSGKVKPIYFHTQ
Summary of the method: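 Cells are MDA-kb2 (human breast carcinoma, MMTV-luc, AR/GR responsive). Nilutamide is present at 3.0uM final throughout; compounds are added at 15 concentrations and incubated 16hr at 37C before ONE-Glo luminescence detection.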

[8] = qHTS assay to identify small molecule antagonists of the estrogen receptor beta (ER-beta) signaling pathway - cell viability counter screen (AID 1259382); note: series mostly up to about 92 µM; nearly all actives have a fitted effect of over 55% in size
Summary of the method: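 Following a 6 hr plating period, HEK293T cells carrying a UAS-driven beta-lactamase reporter under ER-beta control received compounds and 1nM E2 (final). After 16 hr at 37C and 2 hr substrate loading, CellTiter-Glo luminescence indicated viability.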

[9] = molecular target: Estrogen receptor (Homo sapiens) (UniProt P03372); assay: qHTS assay to identify small molecule agonists of the estrogen receptor alpha (ER-alpha) signaling pathway in the presence of an antagonist (AID 1259383; calls by dose curve; note: top concentration of the series differs between compounds; nearly all actives have a fitted effect of over 15% in size)
Chain of Estrogen receptor (Homo sapiens) (P03372 whole entry, looked up): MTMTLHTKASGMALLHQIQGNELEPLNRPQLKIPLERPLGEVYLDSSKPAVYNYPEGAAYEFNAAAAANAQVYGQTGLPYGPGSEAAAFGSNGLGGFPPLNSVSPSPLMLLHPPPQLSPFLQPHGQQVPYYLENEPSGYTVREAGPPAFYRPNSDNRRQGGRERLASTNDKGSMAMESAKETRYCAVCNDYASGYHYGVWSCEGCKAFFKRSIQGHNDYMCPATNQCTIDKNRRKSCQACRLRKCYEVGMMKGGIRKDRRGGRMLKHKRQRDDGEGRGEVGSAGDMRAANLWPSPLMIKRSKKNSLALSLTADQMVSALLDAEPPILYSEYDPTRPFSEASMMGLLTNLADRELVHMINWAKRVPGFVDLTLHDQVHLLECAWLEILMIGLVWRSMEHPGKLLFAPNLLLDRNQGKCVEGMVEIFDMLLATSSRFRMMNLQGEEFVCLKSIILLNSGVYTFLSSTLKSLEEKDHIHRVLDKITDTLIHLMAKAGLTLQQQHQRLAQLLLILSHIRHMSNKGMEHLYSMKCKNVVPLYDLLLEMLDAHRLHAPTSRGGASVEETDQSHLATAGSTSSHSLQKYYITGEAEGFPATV
Summary of the method: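 Cells are hormone-deprived for 5 days (charcoal-stripped FBS, no phenol red), plated for 24hr, spiked with 10.0nM ICI-182,780, then dosed at 15 concentrations. After 22hr at 37C, ONE-Glo luminescence reports ERE-luciferase activity.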

[10] = qHTS assay to identify small molecule agonists or antagonists of the thyroid stimulating hormone receptor (TSHR) signaling pathway - wild type cell line counter screen (AID 1259384; calls by dose curve)
Summary of the method: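 Wild-type HEK293 cells were plated 18 h at 37 C/5% CO2, pin-dosed with compound plus Ro20-1724 medium, held 30 min at room temperature, then given cAMP-d2 and anti-cAMP-cryptate; fluorescence was read after 1 h. Fifteen concentrations, triplicate.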

[11] = molecular target: Thyrotropin receptor (Homo sapiens) (UniProt P16473); assay: qHTS assay to identify small molecule antagonists of the thyroid stimulating hormone receptor (TSHR) signaling pathway (AID 1259385; calls by dose curve; note: nearly all actives have a fitted effect of over 20% in size)
Chain of Thyrotropin receptor (Homo sapiens) (P16473 whole entry, looked up): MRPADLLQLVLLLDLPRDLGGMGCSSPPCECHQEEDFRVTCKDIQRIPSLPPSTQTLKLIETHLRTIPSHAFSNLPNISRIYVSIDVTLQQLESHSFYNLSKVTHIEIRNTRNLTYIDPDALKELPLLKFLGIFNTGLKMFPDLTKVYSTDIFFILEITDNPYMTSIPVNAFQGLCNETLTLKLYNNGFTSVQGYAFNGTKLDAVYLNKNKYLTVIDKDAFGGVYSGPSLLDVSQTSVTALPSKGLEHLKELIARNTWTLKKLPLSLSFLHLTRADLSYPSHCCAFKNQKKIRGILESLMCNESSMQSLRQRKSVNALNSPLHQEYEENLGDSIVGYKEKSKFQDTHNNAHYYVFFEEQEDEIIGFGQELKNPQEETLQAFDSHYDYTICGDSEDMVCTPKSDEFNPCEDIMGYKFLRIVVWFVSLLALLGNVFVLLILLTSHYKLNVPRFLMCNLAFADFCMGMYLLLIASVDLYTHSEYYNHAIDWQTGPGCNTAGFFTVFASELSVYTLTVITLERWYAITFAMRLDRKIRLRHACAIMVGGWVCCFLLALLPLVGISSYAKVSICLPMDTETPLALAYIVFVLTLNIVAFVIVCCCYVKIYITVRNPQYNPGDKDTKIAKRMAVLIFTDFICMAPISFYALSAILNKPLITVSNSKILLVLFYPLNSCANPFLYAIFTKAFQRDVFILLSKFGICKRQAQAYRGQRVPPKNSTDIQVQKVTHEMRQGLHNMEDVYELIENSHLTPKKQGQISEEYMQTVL
Summary of the method: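 TSHR-HEK293 cells were plated and held 18 h at 37C/5% CO2, then given compound plus Ro20-1724 and stimulated with TSH at 1.5 ng/mL final. After 30 min at room temperature, cAMP was detected with cAMP-d2/anti-cAMP-cryptate (1 h) by fluorescence.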

[12] = qHTS assay to identify small molecule agonists of the estrogen receptor alpha (ER-alpha) signaling pathway in the presence of an antagonist - cell viability counter screen (AID 1259386);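 note: series mostly up to about 92 µM; cells exposed to compounds for 22 h at 37 °C before the viability read; nearly all actives have a fitted effect of over 30% in size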
Summary of the method: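 Cells are starved of estrogens for 5 days in charcoal-stripped serum, seeded for 24hr and co-treated with ICI-182,780 (10.0nM final) and test compounds. After 22hr at 37C, viability is read as CellTiter-Fluor fluorescence.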

[13] = molecular target: Progesterone receptor (Homo sapiens) (UniProt P06401); assay: qHTS assay to identify small molecule agonists of the progesterone receptor (PR) signaling pathway (AID 1346784; calls by dose curve; note: nearly all actives have a fitted effect of over 30% in size)
Chain of Progesterone receptor (Homo sapiens) (P06401 whole entry, looked up): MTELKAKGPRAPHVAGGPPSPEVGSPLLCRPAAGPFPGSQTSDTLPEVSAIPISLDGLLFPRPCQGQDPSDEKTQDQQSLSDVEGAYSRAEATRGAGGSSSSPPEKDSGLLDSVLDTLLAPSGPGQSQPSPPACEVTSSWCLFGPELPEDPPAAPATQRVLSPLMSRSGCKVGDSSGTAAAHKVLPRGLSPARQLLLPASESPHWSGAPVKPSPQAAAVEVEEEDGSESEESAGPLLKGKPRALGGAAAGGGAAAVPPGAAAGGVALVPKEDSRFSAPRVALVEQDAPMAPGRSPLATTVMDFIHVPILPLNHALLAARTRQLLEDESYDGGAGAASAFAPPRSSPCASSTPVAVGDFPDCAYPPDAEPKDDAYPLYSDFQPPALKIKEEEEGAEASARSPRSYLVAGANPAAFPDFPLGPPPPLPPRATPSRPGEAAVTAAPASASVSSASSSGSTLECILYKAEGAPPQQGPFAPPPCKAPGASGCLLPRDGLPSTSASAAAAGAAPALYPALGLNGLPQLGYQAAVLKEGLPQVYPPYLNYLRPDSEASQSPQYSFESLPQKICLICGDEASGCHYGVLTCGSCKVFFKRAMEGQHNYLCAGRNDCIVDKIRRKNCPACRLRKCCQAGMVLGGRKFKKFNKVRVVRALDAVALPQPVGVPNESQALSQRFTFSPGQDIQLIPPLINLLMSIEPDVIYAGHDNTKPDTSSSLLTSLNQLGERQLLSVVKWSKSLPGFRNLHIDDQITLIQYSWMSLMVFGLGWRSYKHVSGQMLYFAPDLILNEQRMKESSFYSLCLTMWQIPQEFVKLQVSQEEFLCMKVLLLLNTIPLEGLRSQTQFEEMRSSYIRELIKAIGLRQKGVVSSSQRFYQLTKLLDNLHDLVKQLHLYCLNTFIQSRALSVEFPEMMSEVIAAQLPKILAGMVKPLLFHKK
Summary of the method: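 PR-UAS-bla HEK 293T cells carrying a UAS-driven beta-lactamase reporter were seeded in medium with 2% charcoal-stripped FBS, preincubated 6 hr at 37C, then exposed to compounds in DMSO for 16 hr; agonism was read by LiveBLAzer B/G FRET fluorescence.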

[14] = molecular target: Progesterone receptor (Homo sapiens) (UniProt P06401); assay: qHTS assay to identify small molecule antagonists of the progesterone receptor (PR) signaling pathway (AID 1346795; active = well fitted inhibition curve with a large enough effect in the signal ratio in the repeat runs, not every such curve was filed as active; the % refers to the signal ratio; note: potency is the fitted concentration of half-maximal effect)
Summary of the method: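 PR-UAS-bla HEK293T cells carrying a UAS-driven beta-lactamase reporter were plated in medium with 2% charcoal-stripped FBS and rested 6 hr at 37C. Compounds were added with 1 nM R5020 (final) for 16 hr, then FRET substrate loaded 2 hr at room temperature.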

[15] = qHTS assay to identify small molecule antagonists of the progesterone receptor (PR) signaling pathway - cell viability counter screen (AID 1346798); note: series mostly up to about 92 µM; nearly all actives have a fitted effect of over 50% in size
Summary of the method: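 PR-UAS-bla HEK293T cells in medium with 2% charcoal-stripped FBS were treated with compounds plus R5020 for 16 hr at 37C. Cell viability was then read by CellTiter-Glo luminescence after 30 min at room temperature in the same wells.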

[16] = qHTS assay to identify small molecule agonists of the progesterone receptor (PR) signaling pathway - cell viability counter screen (AID 1346799; calls by dose curve; note: nearly all actives have a fitted effect of over 45% in size)
Summary of the method: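 PR-UAS-bla HEK293T cells, 3,000 per well in medium with 2% charcoal-stripped FBS, were preincubated 6 hr at 37C, then exposed to compounds for 16 hr; viability was read as CellTiter-Glo luminescence after 30 min at room temperature.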

[17] = qHTS assay to identify small molecule antagonists of the TGF-beta/Smad signaling pathway - cell viability counter screen (AID 1346824); note: nearly all actives have a fitted effect of over 50% in size
Summary of the method: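 SBE-bla HEK 293T cells were plated overnight at 37 C, then given compounds in DMSO plus TGF-beta1 (added as 0.25 ng/mL solution) for 5 hr. After the bla read, CellTiter-Glo was added to the same wells and luminescence read after 30 min at room temperature.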

[18] = qHTS assay to identify small molecule agonists of the TGF-beta/Smad signaling pathway - cell viability counter screen (AID 1346829); note: top concentration of the series differs between compounds; nearly all actives have a fitted effect of over 45% in size
Summary of the method: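 Compound-treated SBE-bla HEK 293T cells (5 hr, 37 C) were assessed for viability with CellTiter-Glo in parallel with the reporter read.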

[19] = qHTS assay to identify small molecule agonists of the TGF-beta/Smad signaling pathway (AID 1346859; active = well fitted activation curve with a large enough effect in the signal ratio in the repeat runs, not every such curve was filed as active; the % refers to the signal ratio; note: series mostly up to about 77 µM)
Summary of the method: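 HEK 293T cells stably carrying a beta-lactamase reporter driven by the Smad binding element were seeded overnight, exposed to DMSO-dissolved compounds for 5 hr at 37 C, 5% CO2, then loaded with FRET substrate for 2 hr at room temperature.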

[20] = molecular target: Thyrotropin-releasing hormone receptor (Homo sapiens) (UniProt P34981); assay: qHTS assay to identify small molecule antagonists of the thyrotropin-releasing hormone receptor (TRHR) signaling pathway (AID 1346877; active = well fitted inhibition curve with a large enough effect in the repeat runs, not every such curve was filed as active; note: series mostly up to about 51 µM)
Chain of Thyrotropin-releasing hormone receptor (Homo sapiens) (P34981 whole entry, looked up): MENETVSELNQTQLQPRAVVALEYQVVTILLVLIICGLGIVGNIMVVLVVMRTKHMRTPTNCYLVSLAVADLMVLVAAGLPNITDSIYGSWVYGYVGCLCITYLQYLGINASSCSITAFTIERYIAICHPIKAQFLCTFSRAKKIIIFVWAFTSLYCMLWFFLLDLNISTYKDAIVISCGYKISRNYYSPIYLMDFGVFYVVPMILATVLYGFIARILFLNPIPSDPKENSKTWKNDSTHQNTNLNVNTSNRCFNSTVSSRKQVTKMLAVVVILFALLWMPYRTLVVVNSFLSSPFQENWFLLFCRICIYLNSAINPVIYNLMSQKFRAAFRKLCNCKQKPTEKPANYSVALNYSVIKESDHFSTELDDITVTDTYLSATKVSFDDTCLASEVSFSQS
Summary of the method: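 Cells (TRHR-HEK293) are plated and kept 18 h at 37 °C/5% CO2. A calcium-sensitive dye is added for 2 h, compound follows for 5 min at room temperature, and TRH is then given at 1 nM final.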

Measured: Potency

CC1(C)SC(C)(C)SC(C)(C)S1
inactive: [1] | [2] | [3] | [4] | [5] | [6] | [7] | [8] | [9] | [10] | [11] | [12] | [13] | [14] | [15] | [16] | [17] | [18] | [19]

CC(C)(C)OC(=O)N1C[C@@H](F)C[C@H]1C(=O)O
inactive: [1] | [2] | [3] | [4] | [5] | [6] | [8] | [9] | [10] | [11] | [12] | [13] | [14] | [15] | [16] | [17] | [18] | [19] | [20]

O=c1[nH]c2ccccc2c(=O)n1CCCl
inactive: [1] | [2] | [3] | [4] | [5] | [6] | [7] | [8] | [10] | [11] | [12] | [13] | [14] | [15] | [16] | [17] | [18] | [19] | [20]

O=[N+]([O-])c1ccc(Oc2ccc([N+](=O)[O-])cc2)cc1
inactive: [1] | [2] | [3] | [4] | [5] | [6] | [8] | [9] | [12] | [13] | [17] | [18] | [19]
active: [14] 3.94 µM

NS(=O)(=O)c1cc2c(cc1C(F)(F)F)NC(Cc1ccccc1)NS2(=O)=O (stereo not drawn)
inactive: [1] | [2] | [3] | [4] | [5] | [6] | [7] | [8] | [10] | [11] | [12] | [13] | [14] | [16] | [17] | [18] | [19] | [20]

COc1ccc(NC(C)=O)cc1
inactive: [1] | [2] | [3] | [4] | [5] | [6] | [7] | [8] | [10] | [11] | [12] | [13] | [14] | [15] | [16] | [17] | [18] | [19]

Fc1ccccc1-c1ccccc1
inactive: [1] | [2] | [3] | [4] | [5] | [6] | [8] | [9] | [10] | [11] | [12] | [13] | [14] | [15] | [16] | [17] | [18] | [19]

CC1=CCC2C(C1)C2(C)C (stereo not drawn)
inactive: [1] | [3] | [4] | [5] | [6] | [7] | [8] | [9] | [10] | [11] | [12] | [13] | [14] | [15] | [17] | [18] | [19] | [20]
active: [2] 17.2 µM

CCCCCCOC(=O)CC(CC(=O)OCCCCCC)(OC(=O)CCC)C(=O)OCCCCCC
inactive: [1] | [2] | [3] | [4] | [5] | [6] | [7] | [8] | [9] | [10] | [11] | [12] | [14] | [15] | [18] | [19]

CC(C)(O)Cc1ccccc1
inactive: [1] | [2] | [3] | [4] | [5] | [6] | [8] | [10] | [11] | [12] | [13] | [14] | [15] | [16] | [17] | [18] | [19] | [20]

C=CCn1c(=O)n([C@@H]2O[C@H](CO)[C@@H](O)[C@H]2O)c2nc(N)[nH]c(=O)c21
inactive: [1] | [2] | [3] | [4] | [5] | [6] | [7] | [8] | [10] | [11] | [12] | [13] | [14] | [15] | [17] | [18] | [19] | [20]

Cn1cnc2c(=O)[nH]c(N)nc21
inactive: [1] | [2] | [3] | [4] | [5] | [6] | [8] | [10] | [11] | [12] | [13] | [14] | [15] | [16] | [17] | [18] | [19]

CC(C=O)Cc1ccc(C(C)C)cc1 (stereo not drawn)
inactive: [1] | [2] | [3] | [4] | [5] | [6] | [8] | [10] | [11] | [12] | [13] | [14] | [15] | [16] | [17] | [18] | [19] | [20]

C[C@H](O)C(=O)Nc1c(I)c(C(=O)NC(CO)CO)c(I)c(C(=O)NC(CO)CO)c1I
inactive: [1] | [2] | [3] | [4] | [5] | [6] | [8] | [10] | [11] | [12] | [13] | [14] | [15] | [16] | [17] | [18] | [19]
